Assay results: PubChem BioAssay AID1159580 (chemical genetic matrix, 2015)
The whole screen tested about 5,500 compounds, of which about 2,000 (36%) were called active. Not shown: some 18% with an inconclusive outcome. Cut-off read from the data, not from the text of the source: active = normalized growth mostly below about 0.91 (no sharp cut-off); inconclusive = no clear call, values can overlap the other calls; inactive = mostly above about 0.92. This is one part of the list.

Assay: chemical genetic growth profiling, strain panel (AID 1159580);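 note: tested at 20 µM; growth read once vehicle control cultures reached saturation at 30 °C; 1 = growth at the plate median or of vehicle wells; lower values mean less growth of the strain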
Details: S. cerevisiae deletion strains, growth OD
[1] = locus YHR030C, strain SLT2, active compounds read low
[2] = locus YHR079C, strain IRE1, active compounds read low
[3] = locus YJL095W, strain BCK1, active compounds read low
[4] = locus YJR066W, strain TOR1, active compounds read low
[5] = locus YLR113W, strain HOG1, active compounds read low
[6] = locus YNL183C, strain NPR1, active compounds read low
[7] = locus YOR231W, strain MKK1, active compounds read low
[8] = locus YPL256C, strain CLN2, active compounds read low

Measured: normalized growth

Cc1cccc(C#Cc2ccccc2)n1
inactive: locus YAL040C, strain CLN3, active compounds read low 0.997 | locus YCL061C, strain MRC1 (second series), active compounds read low 0.968 | locus YDR363W, strain ESC2, active compounds read low 1.05 | locus YER002W, strain NOP16, active compounds read low 0.986 | locus YGR078C, strain PAC10, active compounds read low 0.978 | locus YMR263W, strain SAP30, active compounds read low 0.993 | locus YMR307W, strain GAS1, active compounds read low 0.919 | locus YNL128W, strain TEP1, active compounds read low 0.992 | locus YNL175C, strain NOP13, active compounds read low 0.977 | locus YNL197C, strain WHI3, active compounds read low 1 | locus YNL224C, strain SQS1, active compounds read low 1 | locus YNL322C, strain KRE1, active compounds read low 0.976 | locus YOR083W, strain WHI5 (second series), active compounds read low 0.918

CC(C)(CO)C(O)C(=O)NCCCO (stereo unspecified)
inactive: locus YAL021C, strain ccr4, active compounds read low 1 | locus YAL026C, strain drs2, active compounds read low 1.02 | locus YAL030W, strain snc1, active compounds read low 1.02 | locus YBL061C, strain skt5, active compounds read low 1.02 | locus YBR009C, strain hhf1, active compounds read low 1.03 | locus YBR023C, strain chs3, active compounds read low 1.03 | locus YBR171W, strain sec66, active compounds read low 1.03 | locus YBR231C, strain swc5, active compounds read low 1.02 | locus YBR279W, strain paf1, active compounds read low 1.01 | locus YCL011C, strain gbp2, active compounds read low 1.02 | locus YCL016C, strain dcc1, active compounds read low 1.02 | locus YCL061C, strain MRC1, active compounds read low 1.01 | locus YCL069W, strain vba3, active compounds read low 1.01 | locus YCR088W, strain abp1, active compounds read low 1.01 | locus YDL005C, strain med2, active compounds read low 1.01 | locus YDL040C, strain nat1, active compounds read low 1.01 | locus YDR001C, strain nth1, active compounds read low 1.02 | locus YDR069C, strain doa4, active compounds read low 1.02 | locus YDR137W, strain rgp1, active compounds read low 1.03 | locus YDR159W, strain sac3, active compounds read low 1.03 | locus YDR195W, strain ref2 1.01 | locus YDR297W, strain sur2, active compounds read low 1.01 | locus YDR334W, strain swr1, active compounds read low 1.01 | locus YDR335W, strain msn5, active compounds read low 1.01 | locus YDR392W, strain spt3, active compounds read low 1.02 | locus YEL003W, strain gim4, active compounds read low 1.02 | locus YEL037C, strain rad23, active compounds read low 1.01 | locus YEL061C, strain CIN8 (second series), active compounds read low 1.02 | locus YER015W, strain faa2, active compounds read low 1.01 | locus YER016W, strain bim1, active compounds read low 1.02 | locus YER111C, strain swi4, active compounds read low 1.01 | locus YER155C, strain BEM2 (second series), active compounds read low 1.04 | locus YFR010W, strain ubp6, active compounds read low 1.01 | locus YGL167C, strain pmr1, active compounds read low 1.03 | locus YGL173C, strain kem1, active compounds read low 1.02 | locus YGL227W, strain vid30, active compounds read low 1.02 | locus YGL240W, strain doc1, active compounds read low 1.02 | locus YGL253W, strain hxk2, active compounds read low 1.02 | locus YHR013C, strain ard1, active compounds read low 1.03 | locus YHR027C, strain rpn1, active compounds read low 1.02 | [1] 1.02 | [2] 1.01 | locus YHR142W, strain chs7, active compounds read low 1.01 | locus YJL092W, strain hpr5, active compounds read low 1.01 | locus YJL095W, strain BCK1 (second series), active compounds read low 1.01 | [3] 0.995 | locus YJL115W, strain asf1, active compounds read low 1.02 | locus YJL129C, strain trk1, active compounds read low 1.02 | locus YJL154C, strain vps35, active compounds read low 1.01 | locus YJL164C, strain tpk1, active compounds read low 1.02 | locus YJL166W, strain qcr8, active compounds read low 1.02 | locus YJL187C, strain SWE1, active compounds read low 1.01 | [4] 0.964 | locus YKL160W, strain elf1, active compounds read low 1.01 | locus YKR026C, strain gcn3, active compounds read low 0.994 | locus YKR091W, strain srl3, active compounds read low 1.01 | locus YLL001W, strain dnm1, active compounds read low 1.02 | locus YLL026W, active compounds read low 1.02 | locus YLL041C, strain sdh2, active compounds read low 1.02 | locus YLR027C, strain aat2, active compounds read low 1.02 | [5] 0.985 | locus YLR221C, strain rsa3, active compounds read low 1.01 | locus YLR258W, strain gsy2, active compounds read low 1.02 | locus YLR262C, strain YPT6 (second series), active compounds read low 1.02 | locus YLR320W, strain mms22, active compounds read low 1.02 | locus YLR342W, strain FKS1, active compounds read low 1.01 | locus YLR357W, strain rsc2, active compounds read low 1.04 | locus YLR370C, strain arc18, active compounds read low 1.02 | locus YLR384C, strain iki3, active compounds read low 1.02 | locus YML120C, strain ndi1, active compounds read low 1.01 | locus YMR058W, strain fet3, active compounds read low 1.01 | locus YMR125W, strain sto1, active compounds read low 1.03 | locus YMR129W, active compounds read low 1.01 | locus YMR205C, strain PFK2, active compounds read low 1.03 | locus YMR231W, strain pep5, active compounds read low 1.01 | locus YNL071W, strain lat1, active compounds read low 1.02 | [6] 0.954 | locus YNL209W, strain ssb2, active compounds read low 1.01 | locus YNL248C, strain rpa49, active compounds read low 0.992 | locus YNL322C, strain KRE1 (second series), active compounds read low 1.01 | locus YNR049C, strain mso1, active compounds read low 1.01 | locus YOR001W, strain rrp6, active compounds read low 1 | locus YOR070C, strain gyp1, active compounds read low 1.01 | locus YOR080W, strain dia2, active compounds read low 1.02 | locus YOR083W, strain WHI5, active compounds read low 1 | locus YOR106W, strain vam3, active compounds read low 1 | [7] 1.01 | locus YOR265W, strain rbl2, active compounds read low 1.01 | locus YOR270C, strain vph1, active compounds read low 1.03 | locus YOR290C, strain snf2, active compounds read low 1.03 | locus YPL051W, strain arl3, active compounds read low 1.03 | locus YPL078C, strain atp4, active compounds read low 1.01 | locus YPL106C, strain sse1, active compounds read low 1 | locus YPL240C, strain hsp82, active compounds read low 1.01 | [8] 0.994

C=C1CC[C@H](O)C/C1=C/C=C1\CCCC2(C)C1CCC2C(C)CCCC(C)C (stereo partly specified)
inactive: [1] 0.874 | [2] 0.925 | [3] 0.893 | [4] 0.943 | [6] 0.915 | [7] 0.896 | [8] 0.846
active: [5] 0.843
